High-throughput results: PubChem BioAssay, several laboratories
A selection: hits, their analogues and other compounds. The true share with any hit is near 1.9%.
IEC-6 tox = counter-screen for KLF5 inhibitors: cytotoxicity in IEC-6 cells | IEC-6 cytotoxicity, luminescence viability | inhibition, % at 5 µM | 290,000 tested, 0.78% active; in the data active = inhibition above about 22%;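 note: 0% = plate median of test compound wells and 100% = cytotoxic reference compound wells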
Ba/F3 V617F tox = lowers viability of Ba/F3 cells expressing EpoR and JAK2V617F | ATP luminescence | inhibition, % at 5.6 µM | 220,000 tested, 1.1% active;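 active = inhibition above the campaign mean plus 3 SD over all tested compounds, cut at about 24% in these data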;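 note: cytokine-independent growth of Ba/F3 cells driven by EpoR plus mutant JAK2; 0% = DMSO-treated cells and 100% = JAK inhibitor I control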
KLF5 inhibitor = inhibitors of KLF5 expression | DLD-1 KLF5 promoter-luciferase reporter, luminescence | inhibition, % at 5 µM | 290,000 tested, 0.23% active | AID 1700;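 active = inhibition above a per-plate limit of that plate's mean compound inhibition plus 3 SD, cut at about 60% in these data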;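 note: 0% = DMSO wells and 100% = LY294002 at 200 µM; higher means less KLF5 promoter-driven luciferase light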
APP transl inh = APP translation inhibition | SH-SY5Y APP 5'UTR-luciferase reporter, luminescence | inhibition, % at 2 µM | 190,000 tested, 0.82% active;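 active = inhibition above a set limit, derived from the sample mean plus 3 SD, cut at about 45% in these data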
BaF3 parental = reduces parental Ba/F3 cell viability, JAK2V617F counter-screen | CellTiter-Glo ATP luminescence | inhibition, % at 5.6 µM | 220,000 tested, 1.1% active;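 active = inhibition above a per-campaign cutoff, the mean inhibition of all tested compounds plus 3 SD, cut at about 27% in these data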;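 note: 0% = DMSO wells and 100% = JAK Inhibitor I control wells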
* = called active by the depositor; / = not tested or not shown.

SMILES	IEC-6 tox	Ba/F3 V617F tox	KLF5 inhibitor	APP transl inh	BaF3 parental
CCCc1cc(C(=O)N/N=C/c2ccc(CC)s2)c2ccccc2n1	19	2	8	13	1
N#CC(C(=O)NC1CCCCC1)=C1CCCCC1	-9	-2	-4	0	0
O=c1c2ccccc2[nH]c(=S)n1Cc1cccnc1	2	-2	6	56*	1
Cn1cc(/C=N/n2cnc3scc(-c4ccc(Cl)cc4)c3c2=O)c2ccccc21	22*	0	13	90*	3
Cc1ccc(CN2CCN(/N=C/c3ccc(C(=O)O)cc3)CC2)c(C)c1	7	8	-4	-12	53*
CN(c1ccccc1)S(=O)(=O)c1ccc(NC(=O)c2ccccc2)cc1	2	-5	8	-10	1
CC[N+](C)(C)CCN(Cc1ccc(Cl)cc1)c1ccccn1	-3	27*	-11	-12	39*
Cc1ccc(-c2nc3cc(NC(=O)C(C)C)ccc3o2)cc1	-1	0	-230	-147	28*
Nc1c(C(=O)Nc2ccc(S(=O)(=O)N3CCCC3)cc2)sc2nc3ccc(OC(F)(F)F)cc3cc12	-2	-3	12	73*	7
COC(=O)c1sc(S(=O)(=O)N2CCCCC2C(=O)O)c(C(=O)OC)c1C (centres undefined)	1	-3	-45	59*	2
O=C(CCN1C(=O)c2ccccc2S1(=O)=O)Nc1ccccc1	-2	48*	-11	-7	62*
CC(C)(C)C(=O)Cn1ncc(Cl)c(Cl)c1=O	10	7	4	50*	-2
Cc1c(N/N=C(\C#N)C(=O)c2ccc(Cl)cc2)c(=O)n(-c2ccccc2)n1C	20	31*	31	73*	62*
Cn1c(=O)c2c(=O)cc(NNC(=O)C(C)(C)C)[nH]c2n(C)c1=O	4	3	-25	46*	3
COC(=O)Nc1nnc(-c2ccco2)s1	-3	-7	-17	/	0
COc1cc(S(=O)(=O)N(Cc2ccccn2)Cc2ccccc2Cl)ccc1-n1cnnn1	3	4	4	4	2
Cc1nn(C)c(C)c1C1C(C#N)=C(N)OC2=C1C(=O)CC(C)(C)C2 (centres undefined)	-1	2	-3	14	2
CCN1/C(=C/c2ccc3cc(C)ccc3[n+]2C)Sc2ccc3sccc3c21	16	78*	-12	20	62*
Cn1c(Cc2ccccc2)[n+](C)c2ccccc21	-2	67*	-8	14	69*
Cc1ccc(NC(=S)N(CCCN2CCN(C)CC2)Cc2cccs2)cc1C	10	36*	8	6	29*
CCn1c(=O)cc(OCC(=O)N2CCCCCC2)c2ccccc21	3	2	-25	55*	3
CCOC1=NC(C(=O)O)c2ccccc2/C(=C(/C)Cl)N1 (centres undefined)	-8	0	-30	4	3
COC(=O)c1nc(NC2=NCCCCC2)n[nH]1	4	-1	5	-18	2
CCOC(=O)C1=C(N)n2c(s/c(=C\c3cccs3)c2=O)=C(C(=O)OCC)C1c1cccs1 (centres undefined)	18	42*	6	3	54*
CCc1nnc(NC(=O)c2csc3c2CCC(C)C3)s1 (centres undefined)	0	-2	-1	-145	2
SMILES	IEC-6 tox	Ba/F3 V617F tox	KLF5 inhibitor	APP transl inh	BaF3 parental
Cc1ccccc1-c1noc(-c2ccccc2C(=O)NCC2CCCO2)n1 (centres undefined)	0	0	9	/	62*
CC(C)C(=O)Nc1ccc(-c2nc3ncccc3o2)cc1	9	/	-53	/	/
CC/C(=N\NC(=O)c1cc(C)nc2ccccc12)c1ccc(C)s1	3	8	5	76*	-1
O=[N+]([O-])c1ccc(C[n+]2cccc3c4ccccc4ccc32)cc1	-11	90*	-22	4	74*
Cc1ccc(NC(=S)N(CCN(C)C)C(C)c2ccco2)cc1Cl (centres undefined)	-3	27*	-42	/	30*
CCc1ccc(NC(=O)CSc2nc(O)cc(=O)n2C2CCCC2)cc1	2	3	2	11	11
CCCN(Cc1cc2ccc(C)cc2[nH]c1=O)C(=O)c1cccnc1	-1	3	-22	-13	10
NC(=NCCc1c[nH]c2ccccc12)NS(=O)(=O)c1cc(F)ccc1F	3	0	-22	1	0
O=[N+]([O-])c1cccc(-c2nnc(C3CC3)o2)c1	-4	-6	-23	/	35*
O=C1c2cccc3cccc(c23)C(=O)N1CC1CCN(CC(O)COCc2ccc3c(c2)OCO3)CC1 (centres undefined)	-4	11	-23	1	10
CN(c1ccccc1C(=O)O)S(C)(=O)=O	2	2	7	-9	6
c1ccc(Nc2ncnc3sccc23)cc1	10	/	-25	/	/
Cn1c(=O)cc(OCCCC(=O)NC2CCCC2)c2ccccc21	21	51*	-45	-2	45*
CCN(CC)S(=O)(=O)c1ccc(C)c(NC(=O)CNCc2ccccc2OC)c1	-4	/	-46	/	/
COc1ccc(CC(=O)N/N=C/c2c(C)n(C)c3ccccc23)cc1OC	14	4	22	/	1
OC1(c2cccc(C(F)(F)F)c2)CCN(c2ncnc3c2[nH]c2ccc(F)cc23)CC1	-1	20	-13	15	35*
Cc1ccc(C(=O)NCCN2CCCC2)cc1	1	-3	-43	-2	2
O=C(Nc1cccc(-c2cn3cccnc3n2)c1)c1ccc(Br)o1	4	4	-24	54*	6
O=C(N/N=C/c1c[nH]c2ccccc12)c1cc(-c2ccc3ccccc3c2)n[nH]1	2	9	-122	88*	13
O=C(C1CC1)N1CCC(c2nc(-c3ccc(S(=O)(=O)NCC4CCCO4)cc3)no2)CC1 (centres undefined)	7	5	-24	-10	35*
Cc1cccc2nc(CSc3nnc(N)s3)cn12	1	6	-21	-3	8
CCc1sc(NS(C)(=O)=O)nc1-c1ccccc1	0	-4	-25	50*	2
O=C(CC(C(=O)N1CCc2ccccc21)n1ccnc1)NCC1CCCO1 (centres undefined)	0	1	-30	-10	95*
NNC(=O)c1csc(CS(=O)(=O)c2ccc(Cl)cc2)n1	2	3	-9	/	-6
CCOC(=O)c1ccc(NC(=O)CCS(=O)(=O)Cc2ccccc2)cc1	-6	/	-27	/	/
Cc1ccc(NC(=O)CN(C)C(=O)Cn2ncc(Cl)c(Cl)c2=O)cc1	19	0	-16	96*	-2
CCCCn1c2c(c(=N)c3ccccc31)CCC2	3	71*	-10	/	61*
Cc1ccccc1C(=O)NNC(=O)C12CC3CC(CC(C3)C1)C2	2	-3	4	13	-6
O=C1CN(C(=O)COc2ccc(Cl)cc2Cl)c2ccccc2N1	-6	/	-57	/	/
